# According to the supplement of paper PMC4466140:
# B1: unnamed (peptide)
# chain: KTRLRPAFIQQLWSS
# B2: unnamed (peptide)
# chain: LPMNIQPDLPPRKIM
# Experiments:
# Test in all cases: SPOT peptide array binding signal intensity (averaged, normalized) (arbitrary units (background-subtracted, floor 0; scale differs between SH3 domains)); higher = stronger binding of the SH3 domain to the peptide
# CaNbp2 = molecular target: CaNbp2
# In short: (§1)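 SH3 domains from four yeast species were expressed as GST fusions in E. coli BL21(DE3) and purified on glutathione Sepharose. Each was incubated at 10 μg/ml overnight at 4°C in TBS-based blocking buffer on cellulose membranes bearing synthetic 15-mer peptides, in which serines replaced cysteines. Bound protein was detected with anti-GST antibody, an HRP anti-mouse secondary and luminol, then imaged and quantified with Genespotter. The binding signal is the normalized, background-subtracted spot intensity averaged over replicates, in arbitrary units that are not the same from one domain to another.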
# CaRvs167 = molecular target: CaRvs167
# In short: as §1
# CaRvs167-3 = molecular target: CaRvs167-3
# In short: as §1
# CaSho1 = molecular target: CaSho1
# In short: as §1
# CaSla1-D1-D2 = molecular target: CaSla1-D1-D2
# In short: as §1
# CaSla1-D3 = molecular target: CaSla1-D3
# In short: as §1
# ScAbp1 = molecular target: ScAbp1
# In short: as §1
# ScBbc1 = molecular target: ScBbc1
# In short: as §1
# ScBem1-D1 = molecular target: ScBem1-D1
# In short: as §1
# ScBzz1-D1 = molecular target: ScBzz1-D1
# In short: as §1
# ScBzz1-D2 = molecular target: ScBzz1-D2
# In short: as §1
# ScCyk3 = molecular target: ScCyk3
# In short: as §1
# ScFus1 = molecular target: ScFus1
# In short: as §1
# ScHof1 = molecular target: ScHof1
# In short: as §1
# ScHse1 = molecular target: ScHse1
# In short: as §1
# ScLsb1 = molecular target: ScLsb1
# In short: as §1
# ScLsb2 = molecular target: ScLsb2
# In short: as §1
# ScLsb3 = molecular target: ScLsb3
# In short: as §1
# ScLsb4 = molecular target: ScLsb4
# In short: as §1
# ScMyo3 = molecular target: ScMyo3
# In short: as §1
# ScMyo5 = molecular target: ScMyo5
# In short: as §1
# ScNbp2 = molecular target: ScNbp2
# In short: as §1
# ScPex13 = molecular target: ScPex13
# In short: as §1
# ScRvs167 = molecular target: ScRvs167
# In short: as §1
# ScSho1 = molecular target: ScSho1
# In short: as §1
# ScSla1-D1-D2 = molecular target: ScSla1-D1-D2
# In short: as §1
# ScSla1-D3 = molecular target: ScSla1-D3
# In short: as §1
# SpAbp1-D1 = molecular target: SpAbp1-D1
# In short: as §1
# SpBbc1 = molecular target: SpBbc1
# In short: as §1
# SpBzz1-D1 = molecular target: SpBzz1-D1
# In short: as §1
# SpBzz1-D2 = molecular target: SpBzz1-D2
# In short: as §1
# SpCyk3 = molecular target: SpCyk3
# In short: as §1
# SpHof1 = molecular target: SpHof1
# In short: as §1
# SpHof1-2 = molecular target: SpHof1-2
# In short: as §1
# SpHof1-3 = molecular target: SpHof1-3
# In short: as §1
# SpHse1 = molecular target: SpHse1
# In short: as §1
# SpLsb1 = molecular target: SpLsb1
# In short: as §1
# SpLsb4 = molecular target: SpLsb4
# In short: as §1
# SpMyo1 = molecular target: SpMyo1
# In short: as §1
# SpNbp2 = molecular target: SpNbp2
# In short: as §1
# SpPex13 = molecular target: SpPex13
# In short: as §1
# SpRvs167 = molecular target: SpRvs167
# In short: as §1
# SpSla1-D1-D2 = molecular target: SpSla1-D1-D2
# In short: as §1
# SpSla1-D3 = molecular target: SpSla1-D3
# In short: as §1
# AgAbp1 = molecular target: AgAbp1
# In short: as §1
# AgBbc1 = molecular target: AgBbc1
# In short: as §1
# AgBem1-D1 = molecular target: AgBem1-D1
# In short: as §1
# AgBzz1-D1 = molecular target: AgBzz1-D1
# In short: as §1
# AgBzz1-D2 = molecular target: AgBzz1-D2
# In short: as §1
# AgCyk3 = molecular target: AgCyk3
# In short: as §1
# AgFus1 = molecular target: AgFus1
# In short: as §1
# AgHof1 = molecular target: AgHof1
# In short: as §1
# AgHse1 = molecular target: AgHse1
# In short: as §1
# AgLsb1 = molecular target: AgLsb1
# In short: as §1
# AgLsb4 = molecular target: AgLsb4
# In short: as §1
# AgMyo5 = molecular target: AgMyo5
# In short: as §1
# AgNbp2 = molecular target: AgNbp2
# In short: as §1
# AgRvs167 = molecular target: AgRvs167
# In short: as §1
# AgSho1 = molecular target: AgSho1
# In short: as §1
# AgSla1-D1-D2 = molecular target: AgSla1-D1-D2
# In short: as §1
# AgSla1-D3 = molecular target: AgSla1-D3
# In short: as §1
# CaAbp1-D1 = molecular target: CaAbp1-D1
# In short: as §1
# CaAbp1-D2 = molecular target: CaAbp1-D2
# In short: as §1
# CaBbc1 = molecular target: CaBbc1
# In short: as §1
# CaBem1-D1 = molecular target: CaBem1-D1
# In short: as §1
# CaBzz1-D1 = molecular target: CaBzz1-D1
# In short: as §1
# CaBzz1-D2 = molecular target: CaBzz1-D2
# In short: as §1
# CaCyk3 = molecular target: CaCyk3
# In short: as §1
# CaFus1 = molecular target: CaFus1
# In short: as §1
# CaHof1 = molecular target: CaHof1
# In short: as §1
# CaHse1 = molecular target: CaHse1
# In short: as §1
# CaLsb1 = molecular target: CaLsb1
# In short: as §1
# CaLsb4 = molecular target: CaLsb4
# In short: as §1
# CaMyo5 = molecular target: CaMyo5
# In short: as §1
binder,measurement,setting,value
B1,SPOT peptide array binding signal intensity,CaNbp2,338
same,SPOT peptide array binding signal intensity,CaRvs167,17.3
same,SPOT peptide array binding signal intensity,CaRvs167-3,2
same,SPOT peptide array binding signal intensity,CaSho1,338
same,SPOT peptide array binding signal intensity,CaSla1-D1-D2,≤ 0
same,SPOT peptide array binding signal intensity,CaSla1-D3,9.5
same,SPOT peptide array binding signal intensity,ScAbp1,17
same,SPOT peptide array binding signal intensity,ScBbc1,6.25
same,SPOT peptide array binding signal intensity,ScBem1-D1,60
same,SPOT peptide array binding signal intensity,ScBzz1-D1,29.5
same,SPOT peptide array binding signal intensity,ScBzz1-D2,82.5
same,SPOT peptide array binding signal intensity,ScCyk3,47
same,SPOT peptide array binding signal intensity,ScFus1,170
same,SPOT peptide array binding signal intensity,ScHof1,5.75
same,SPOT peptide array binding signal intensity,ScHse1,1510
same,SPOT peptide array binding signal intensity,ScLsb1,≤ 0
same,SPOT peptide array binding signal intensity,ScLsb2,≤ 0
same,SPOT peptide array binding signal intensity,ScLsb3,74.5
same,SPOT peptide array binding signal intensity,ScLsb4,1.5
same,SPOT peptide array binding signal intensity,ScMyo3,10
same,SPOT peptide array binding signal intensity,ScMyo5,3.5
same,SPOT peptide array binding signal intensity,ScNbp2,121
same,SPOT peptide array binding signal intensity,ScPex13,6.25
same,SPOT peptide array binding signal intensity,ScRvs167,13
same,SPOT peptide array binding signal intensity,ScSho1,431
same,SPOT peptide array binding signal intensity,ScSla1-D1-D2,36
same,SPOT peptide array binding signal intensity,ScSla1-D3,27.5
same,SPOT peptide array binding signal intensity,SpAbp1-D1,54.5
same,SPOT peptide array binding signal intensity,SpBbc1,4
same,SPOT peptide array binding signal intensity,SpBzz1-D1,170
same,SPOT peptide array binding signal intensity,SpBzz1-D2,1
same,SPOT peptide array binding signal intensity,SpCyk3,5
same,SPOT peptide array binding signal intensity,SpHof1,117
same,SPOT peptide array binding signal intensity,SpHof1-2,13.2
same,SPOT peptide array binding signal intensity,SpHof1-3,571
same,SPOT peptide array binding signal intensity,SpHse1,696
same,SPOT peptide array binding signal intensity,SpLsb1,≤ 0
same,SPOT peptide array binding signal intensity,SpLsb4,7
same,SPOT peptide array binding signal intensity,SpMyo1,3
same,SPOT peptide array binding signal intensity,SpNbp2,58.5
same,SPOT peptide array binding signal intensity,SpPex13,17
same,SPOT peptide array binding signal intensity,SpRvs167,6.67
same,SPOT peptide array binding signal intensity,SpSla1-D1-D2,≤ 0
same,SPOT peptide array binding signal intensity,SpSla1-D3,8
B2,SPOT peptide array binding signal intensity,AgAbp1,11.5
same,SPOT peptide array binding signal intensity,AgBbc1,73.8
same,SPOT peptide array binding signal intensity,AgBem1-D1,263
same,SPOT peptide array binding signal intensity,AgBzz1-D1,≤ 0
same,SPOT peptide array binding signal intensity,AgBzz1-D2,5
same,SPOT peptide array binding signal intensity,AgCyk3,6
same,SPOT peptide array binding signal intensity,AgFus1,301
same,SPOT peptide array binding signal intensity,AgHof1,109
same,SPOT peptide array binding signal intensity,AgHse1,139
same,SPOT peptide array binding signal intensity,AgLsb1,904
same,SPOT peptide array binding signal intensity,AgLsb4,3030
same,SPOT peptide array binding signal intensity,AgMyo5,≤ 0
same,SPOT peptide array binding signal intensity,AgNbp2,152
same,SPOT peptide array binding signal intensity,AgRvs167,525
same,SPOT peptide array binding signal intensity,AgSho1,218
same,SPOT peptide array binding signal intensity,AgSla1-D1-D2,≤ 0
same,SPOT peptide array binding signal intensity,AgSla1-D3,2.5
same,SPOT peptide array binding signal intensity,CaAbp1-D1,63.5
same,SPOT peptide array binding signal intensity,CaAbp1-D2,59.5
same,SPOT peptide array binding signal intensity,CaBbc1,423
same,SPOT peptide array binding signal intensity,CaBem1-D1,42
same,SPOT peptide array binding signal intensity,CaBzz1-D1,290
same,SPOT peptide array binding signal intensity,CaBzz1-D2,98.2
same,SPOT peptide array binding signal intensity,CaCyk3,15
same,SPOT peptide array binding signal intensity,CaFus1,1460
same,SPOT peptide array binding signal intensity,CaHof1,≤ 0
same,SPOT peptide array binding signal intensity,CaHse1,224
same,SPOT peptide array binding signal intensity,CaLsb1,16.2
same,SPOT peptide array binding signal intensity,CaLsb4,7000
same,SPOT peptide array binding signal intensity,CaMyo5,60
same,SPOT peptide array binding signal intensity,CaNbp2,410
same,SPOT peptide array binding signal intensity,CaRvs167,1050
same,SPOT peptide array binding signal intensity,CaRvs167-3,0.5
same,SPOT peptide array binding signal intensity,CaSho1,799
same,SPOT peptide array binding signal intensity,CaSla1-D1-D2,409
same,SPOT peptide array binding signal intensity,CaSla1-D3,242
same,SPOT peptide array binding signal intensity,ScAbp1,16
same,SPOT peptide array binding signal intensity,ScBbc1,7.5
same,SPOT peptide array binding signal intensity,ScBem1-D1,1
same,SPOT peptide array binding signal intensity,ScBzz1-D1,13
same,SPOT peptide array binding signal intensity,ScBzz1-D2,10.5
same,SPOT peptide array binding signal intensity,ScCyk3,9
same,SPOT peptide array binding signal intensity,ScFus1,510
same,SPOT peptide array binding signal intensity,ScHof1,≤ 0
same,SPOT peptide array binding signal intensity,ScHse1,92
same,SPOT peptide array binding signal intensity,ScLsb1,362
same,SPOT peptide array binding signal intensity,ScLsb2,218
same,SPOT peptide array binding signal intensity,ScLsb3,5190
same,SPOT peptide array binding signal intensity,ScLsb4,3270
same,SPOT peptide array binding signal intensity,ScMyo3,14
same,SPOT peptide array binding signal intensity,ScMyo5,0.75
same,SPOT peptide array binding signal intensity,ScNbp2,348
same,SPOT peptide array binding signal intensity,ScPex13,234
same,SPOT peptide array binding signal intensity,ScRvs167,2170
same,SPOT peptide array binding signal intensity,ScSho1,682
same,SPOT peptide array binding signal intensity,ScSla1-D1-D2,192
same,SPOT peptide array binding signal intensity,ScSla1-D3,212
same,SPOT peptide array binding signal intensity,SpAbp1-D1,48
same,SPOT peptide array binding signal intensity,SpBbc1,≤ 0
same,SPOT peptide array binding signal intensity,SpBzz1-D1,362
same,SPOT peptide array binding signal intensity,SpBzz1-D2,5.5
same,SPOT peptide array binding signal intensity,SpCyk3,9.5
same,SPOT peptide array binding signal intensity,SpHof1,21.5
same,SPOT peptide array binding signal intensity,SpHof1-2,18.2
same,SPOT peptide array binding signal intensity,SpHof1-3,11
same,SPOT peptide array binding signal intensity,SpHse1,174
same,SPOT peptide array binding signal intensity,SpLsb1,160
same,SPOT peptide array binding signal intensity,SpLsb4,4630
same,SPOT peptide array binding signal intensity,SpMyo1,75
same,SPOT peptide array binding signal intensity,SpNbp2,59
same,SPOT peptide array binding signal intensity,SpPex13,42.5
same,SPOT peptide array binding signal intensity,SpRvs167,2340
same,SPOT peptide array binding signal intensity,SpSla1-D1-D2,2.5
same,SPOT peptide array binding signal intensity,SpSla1-D3,148
